Screening data deposited in PubChem BioAssay by National Center for Advancing Translational Sciences (NCATS).
Sampled rows, rich in hits. Any-hit rate of the full collection: about 11%.
BAZ2B block = qHTS Assay for Inhibitors of BAZ2B; Bromodomain adjacent to zinc finger domain protein 2B (Homo sapiens), Q9UIF8; AlphaScreen BAZ2B-H3K14Ac peptide displacement; Potency, µM (doses to about 114 µM), most hits filed as inhibitors; actives 4.4% (n = 360,000); also: nearly all actives have a fitted effect of over 60% in size
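BAZ2B 50 nM plus b-H3(5-23)K14Ac 50 nM, PBS pH 7.4/0.01% Tween-20, 30 min RT; compound added (max 110 uM), 30 min RT; streptavidin donor/Ni-chelate acceptor beads 10 ug/mL final, 20 min dark; AlphaScreen read.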
JMJD2A Tudor inh = qHTS Assay for Inhibitors of JMJD2A-Tudor Domain. Lysine-specific demethylase 4A (Homo sapiens), O75164. AlphaScreen JMJD2A-Tudor / H3K4me3 peptide binding. Potency, µM (top dose mostly 114 µM), hits mostly inhibitors. actives 4.4% (n = 390,000). AID 504339, 2011; also: nearly all actives have a fitted effect of over 50% in size
Target sequence (O75164 whole entry, looked up, the tested form may be a part): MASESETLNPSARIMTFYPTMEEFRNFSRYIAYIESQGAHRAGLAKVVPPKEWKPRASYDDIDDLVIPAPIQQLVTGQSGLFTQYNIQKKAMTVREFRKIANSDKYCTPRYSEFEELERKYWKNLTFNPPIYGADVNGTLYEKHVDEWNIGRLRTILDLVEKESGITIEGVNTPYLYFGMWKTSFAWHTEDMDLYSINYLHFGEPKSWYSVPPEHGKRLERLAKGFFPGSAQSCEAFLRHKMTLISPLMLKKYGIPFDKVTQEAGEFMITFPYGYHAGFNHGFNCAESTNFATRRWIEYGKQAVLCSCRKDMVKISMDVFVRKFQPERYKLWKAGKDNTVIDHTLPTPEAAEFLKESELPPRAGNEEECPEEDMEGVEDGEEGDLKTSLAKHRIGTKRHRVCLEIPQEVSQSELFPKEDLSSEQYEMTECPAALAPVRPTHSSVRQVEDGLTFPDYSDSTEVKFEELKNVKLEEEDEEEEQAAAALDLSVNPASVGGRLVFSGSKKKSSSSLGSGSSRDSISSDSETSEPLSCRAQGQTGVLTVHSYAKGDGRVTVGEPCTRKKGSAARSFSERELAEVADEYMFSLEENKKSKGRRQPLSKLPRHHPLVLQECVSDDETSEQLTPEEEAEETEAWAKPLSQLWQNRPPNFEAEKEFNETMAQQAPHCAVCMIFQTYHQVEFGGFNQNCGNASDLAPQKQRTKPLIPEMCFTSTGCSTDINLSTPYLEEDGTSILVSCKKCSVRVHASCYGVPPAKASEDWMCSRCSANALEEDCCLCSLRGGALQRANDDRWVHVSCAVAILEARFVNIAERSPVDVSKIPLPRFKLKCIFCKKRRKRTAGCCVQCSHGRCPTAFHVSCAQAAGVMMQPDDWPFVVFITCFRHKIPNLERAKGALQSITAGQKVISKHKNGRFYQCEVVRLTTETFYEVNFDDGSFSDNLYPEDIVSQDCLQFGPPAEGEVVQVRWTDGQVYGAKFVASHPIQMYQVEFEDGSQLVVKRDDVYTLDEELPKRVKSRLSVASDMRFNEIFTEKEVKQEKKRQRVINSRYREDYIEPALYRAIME
G9a inh = qHTS Assay for Inhibitors of Histone Lysine Methyltransferase G9a | Potency, µM (highest dose often 102 µM), usual class: inhibitors | actives 8.8% (n = 350,000) | G9a H3K9 monomethylation, AlphaScreen, 2 h | Histone-lysine N-methyltransferase EHMT2 (Homo sapiens), Q96KQ7 | AID 504332, 2011; also: nearly all actives have a fitted effect of over 75% in size
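G9a (20 nM) preincubated 15 min RT with compounds, then 500 nM biotinylated H3K9 peptide and 20 uM SAM added; 2 h RT reaction. Monomethyl-H3K9 product detected by AlphaScreen with anti-H3K9me1 antibody, streptavidin donor and anti-rabbit IgG acceptor beads.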
PLK1 PBD block = qHTS for Inhibitors of PLK1-PDB (polo-like kinase 1 - polo-box domain): Primary Screen; Plk1 PBD binding of FITC phosphopeptide, fluorescence polarization; Serine/threonine-protein kinase PLK1 (Homo sapiens), P53350; actives 2.8% (n = 360,000); Potency, µM, usual class: inhibitors; also: series mostly up to about 57 µM; nearly all actives have a fitted effect of over 65% in size
VDR inh = Inhibitors of the vitamin D receptor (VDR): qHTS; Vitamin D3 receptor (Homo sapiens), P11473; VDR-SRC2-3 peptide fluorescence polarization, 2 h; Potency, µM, hits mostly inhibitors; actives 0.93% (n = 400,000)
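The screen uses fluorescence polarization to detect compounds that interfere with recruitment of the SRC2-3 coactivator peptide to VDR; plates are read after 2 h at room temperature.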
HP1b chromo inh = HTS for Inhibitors of HP1-beta Chromodomain Interactions with Methylated Histone Tails | Chromobox protein homolog 1 (Homo sapiens), P83916 | AlphaScreen HP1-beta / biotin-H3K9me3 peptide binding | Potency, µM (titrated, usually from 114 µM), usual class: inhibitors | actives 0.56% (n = 390,000); also: nearly all actives have a fitted effect of over 70% in size
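HP1-beta protein (50 nM final) preincubated 30 min at room temperature with biotinylated H3(1-18)K9me3 peptide (50 nM) in PBS pH 7.4, 0.01% Tween-20, then compound added for 30 min. AlphaScreen streptavidin donor/nickel chelate acceptor beads (10 ug/mL final), 30 min dark, luminescence read.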
Large screens that a line does not name were inactive. Calls follow the shape of the dose curve; as a rule, active = well fitted curve in the direction sought with a large enough effect; inconclusive = small, poorly fitted or top-dose-only effect, or another doubt; inactive = no such curve, though single readings can be large; an effect the other way counts as inactive or inconclusive.

CC(C)(C)C1=Nn2c(nnc2C2CCCCC2)SC1	BAZ2B block inconclusive
O=C(O)c1cccc(OCCN2CCCC2=O)c1	none (no result: G9a inh)
NCCCC(N)CC(=O)NCC1NC(=O)C(CO)NC(=O)C(N)CNC(=O)C(C2CCN=C(N)N2)NC(=O)/C(=C/NC(N)=O)NC1=O (stereo unspecified)	none (no result: BAZ2B block, JMJD2A Tudor inh, PLK1 PBD block, HP1b chromo inh)
COc1cc(NC(=O)c2ccc3c(c2)OCO3)ccc1NC(=O)C(C)C	JMJD2A Tudor inh 79.4µM, PLK1 PBD block 29.9µM, HP1b chromo inh inconclusive
Cc1ccc(Cc2nc3ccccc3nc2SCC(=O)N2CCN(c3ccccc3F)CC2)cc1	none (no result: PLK1 PBD block)
O=C(c1ccc2c(=O)n(Cc3ccco3)c(=S)[nH]c2c1)N1CCN(Cc2ccc3c(c2)OCO3)CC1	JMJD2A Tudor inh inconclusive (no result: BAZ2B block, G9a inh, PLK1 PBD block)
COc1cc2c(cc1/C=C1/NC(=O)N(CC(=O)Nc3ccccc3)C1=O)OCO2	none
O=C(Nc1nc2n(n1)C(c1ccccc1)C=C(c1ccccc1)N2)c1ccccc1 (stereo unspecified)	BAZ2B block 20µM, JMJD2A Tudor inh 56.2µM, G9a inh 10µM (no result: PLK1 PBD block)
CC(C)CN1CCC(C(=O)N2CCN(c3ccccc3F)CC2)CC1	BAZ2B block inconclusive, JMJD2A Tudor inh 22.4µM, G9a inh 10µM, HP1b chromo inh inconclusive
CCSC1=NSC2=NC(=O)/C(=C\c3coc4ccccc4c3=O)C(=N)N12	BAZ2B block inconclusive, G9a inh inconclusive, PLK1 PBD block 16.8µM, VDR inh 79.4µM
Cc1cc(Br)c(S(=O)(=O)NCc2ccncc2)cc1C	G9a inh inconclusive
O=C(Cc1ccccc1)NCc1n[nH]c(=S)n1-c1ccccc1	G9a inh inconclusive, PLK1 PBD block 26.7µM, HP1b chromo inh inconclusive
O=C1OC(c2ccc(F)cc2)=N/C1=C\C=C/c1ccccc1	none
Cc1ccc2nc(Nc3nc(C)cc(-c4ccccc4)n3)[nH]c(=O)c2c1	none
CCOC(=O)c1sc(NC(=O)CSc2nc(-c3ccco3)cc(C(F)(F)F)n2)c(C(=O)OC)c1C	none
COc1cccc(-c2nc(CS(=O)(=O)CC(=O)NCCN3CCOCC3)c(C)o2)c1	none
CCOc1ccc(CCNC(=O)C2CCCN(S(=O)(=O)N(C)c3ccc(F)cc3)C2)cc1 (stereo unspecified)	none (no result: PLK1 PBD block)
C=CCCC1CN(CCCC)S(=O)(=O)c2c(F)cccc2O1 (stereo unspecified)	PLK1 PBD block 21µM, VDR inh 89µM (no result: BAZ2B block, G9a inh)
COC(=O)c1sc(NC(=O)c2cc3nc(-c4ccc(Br)cc4)cc(C(F)(F)F)n3n2)c(C(=O)OC)c1C	none (no result: PLK1 PBD block)
Cc1ccc(C(=O)Nc2c(C)cc(C)c3cccnc23)cc1	none
Cc1cc(C)cc(NC(=O)CN(c2ccc(F)cc2)S(C)(=O)=O)c1	PLK1 PBD block 11µM, VDR inh inconclusive, HP1b chromo inh inconclusive
NNC(=O)c1ncoc1-c1ccc(Cl)cc1	none
CCOC(=O)C1CCN(S(=O)(=O)c2ccc3[nH]c4c(c3c2)CCCC4)CC1	BAZ2B block inconclusive, JMJD2A Tudor inh 22µM, G9a inh inconclusive, PLK1 PBD block inconclusive, HP1b chromo inh inconclusive
COc1cc(C(=O)NC(=S)N(CCc2ccccc2)CCc2ccccc2)cc(OC)c1OC	BAZ2B block 8.9µM
Cc1ccc(C(=O)NCC(=O)NCC(=O)OCC(=O)c2ccc([N+](=O)[O-])cc2)cc1	VDR inh 79.4µM (no result: G9a inh)
COc1ccccc1N1CCN(C2CCCN(Cc3ccccc3OCCO)C2)CC1 (stereo unspecified)	G9a inh 79µM
CCCCn1c(SCC(=O)N2CCC(C)CC2)nc2cc(S(N)(=O)=O)ccc21	G9a inh 7.9µM
CC1=C(c2ccc(C)c(C)c2)S(=O)(=O)N=C1N1CCC(C(=O)NCc2ccc(N(C)C)cc2)CC1	BAZ2B block inconclusive, JMJD2A Tudor inh inconclusive (no result: PLK1 PBD block)
